Assay [1] has as its target cAMP-dependent protein kinase catalytic subunit alpha (Homo sapiens) (UniProt P17612). Kind of assay: NVS_ENZ_hPKA: NovaScreen (NVS) Enzymatic Assay for human Protein Kinase A (PKA) (AID 2283192). An outline of the steps:
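Recombinant human PKA with specific fluorescent substrate, product separated by electrophoretic mobility shift, read 1 h after dosing. Primary screen at 25 uM in duplicate; actives then run in concentration-response up to 50 uM, activity relative to DMSO.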

Assay [2] deals with human Phosphodiesterase 5 (PDE5), PDE5A (gene 8654) (UniProt O76074). Kind of assay: NVS_ENZ_hPDE5: NovaScreen (NVS) Enzymatic Assay for human Phosphodiesterase 5 (PDE5) (AID 2283194). The protocol: NVS_ENZ_hPDE5 is a biochemical, single-readout assay that uses extracted gene-proteins in a cell-free assay. Measurements were taken 1 hour after chemical dosing in a 384-well plate.NVS_ENZ_hPDE5 is one of one assay component(s) measured or calculated from the NVS_ENZ_hPDE5 assay. It is designed to make measurements of enzyme activity, a form of enzyme reporter, as detected with fluorescence intensity signals by Fluorescence and electrophoretic mobility shift technology.Data from the assay component NVS_ENZ_hPDE5 was analyzed into 1 assay endpoint. This assay endpoint, NVS_ENZ_hPDE5, was analyzed in the positive analysis fitting direction relative to DMSO as the negative control and baseline of activity. Using a type of enzyme reporter, loss-of-signal activity can be used to understand changes in the enzymatic activity as they relate to the gene PDE5A. Furthermore, this assay endpoint can be referred to as a primary readout, because this assay has produced multiple assay endpoints where this one serves a enzymatic activity function. To generalize the intended target to other relatable targets, this assay endpoint is annotated to the esterase intended target family, where the subfamily is phosphodiesterase.
Binding assays used specific radioligands (tritiated, iodinated) with non-radioactive competitive displacement ligands in agonist or antagonist protocols (as indicated) and various reference compounds and inhibitors to titrate specific binding to receptors and transporters. Most enzyme assays (CYPs, kinases, phosphatases, proteases, HDACs) used recombinant protein and specific substrates (fluorescence mostly, some colorimetric and radioactive) and inhibitors, followed by a biochemical separation of substrate and product. All assays for the biochemical HTS were initially run in duplicate at a single concentration (10 uM for CYP450 assays and 25 uM for all others). […] Each assay was run with positive and negative controls, and concurrent controls on every plate. The follow-up (secondary) screen tested active chemical-pairs in concentration series, as well as a few additional assays not tested in the primary screen, some selected negative inactives, and several cases re-run in the concentration series for confirmatory purposes.

Assay [3] deals with PPP2CA (gene 5515) (UniProt P67775). Nature of the assay: NVS_ENZ_hPPP2CA: NovaScreen (NVS) Enzymatic Assay for human Protein Phosphatase 2 Aatalytic subunit Alpha (PPP2CA) (AID 2283199). An outline of the steps: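 Recombinant human PPP2CA with fluorescent substrate; product separated from substrate by electrophoretic mobility shift, read 1.33 h after dosing. Duplicate single-point at 25 uM, then singleton concentration-response up to 50 uM; loss of signal versus DMSO.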

Assay [4] deals with human Protein Tyrosine Phosphatase Non-receptor Type 1 (PTPN1), PTPN1 (gene 5770) (UniProt P18031). Nature of the assay: NVS_ENZ_hPTPN1: NovaScreen (NVS) Enzymatic Assay for human Protein Tyrosine Phosphatase Non-receptor Type 1 (PTPN1) (AID 2283201). In short, it runs like this:
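Cell-free fluorogenic-substrate activity assay on recombinant enzyme, read 1.33 h after dosing by fluorescence and electrophoretic mobility shift; loss of signal vs DMSO baseline. Primary screen in duplicate at 25 uM, hits then run in concentration-response up to 50 uM.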

Assay [5] deals with Tyrosine-protein phosphatase non-receptor type 11 (Homo sapiens) (UniProt Q06124). Nature of the assay: NVS_ENZ_hPTPN11: NovaScreen (NVS) Enzymatic Assay for human Protein Tyrosine Phosphatase Non-receptor Type 11 (PTPN11) (AID 2283202). An outline of the steps:
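Recombinant human PTPN11 activity on a fluorescent substrate, with substrate/product separated by electrophoretic mobility shift; read 0.5 h after dosing, loss of signal vs DMSO. Duplicate 25 uM screen, then concentration-response up to 50 uM.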

Assay [6] concerns the target human Phosphodiesterase 10 (PDE10), PDE10A (gene 10846) (UniProt Q9Y233). Kind of assay: NVS_ENZ_hPDE10: NovaScreen (NVS) Enzymatic Assay for human Phosphodiesterase 10 (PDE10) (AID 2283195). In short, it runs like this: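 Recombinant human PDE10 with fluorescent substrate, 1 h, product separated by electrophoretic mobility shift. Loss of enzyme activity fitted against DMSO; initial screen 25 uM in duplicate, actives run to 50 uM maximum.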

Assay [7] addresses human Phosphoinositide 3-kinase alpha (PI3Ka), PIK3CA (gene 5290) (UniProt P42336). Kind of assay: NVS_ENZ_hPI3Ka: NovaScreen (NVS) Enzymatic Assay for human Phosphoinositide 3-kinase alpha (PI3Ka) (AID 2283196). In short, it runs like this:
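Duplicate single-point screen (25 uM), then singleton dose-response (max 50 uM) for compounds meeting the threshold. Cell-free kinase reaction, 1 h; fluorescent mobility-shift readout.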

Assay [8] addresses human Phosphatase and Tensin Homolog (PTEN), PTEN (gene 5728) (UniProt P60484). Kind of assay: NVS_ENZ_hPTEN: NovaScreen (NVS) Enzymatic Assay for human Phosphatase and Tensin Homolog (PTEN) (AID 2283203). In short, it runs like this: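 Cell-free recombinant human PTEN with fluorescent substrate; product separated by electrophoretic mobility shift and read by fluorescence 1 h after dosing. Primary screen in duplicate at 25 uM, actives followed in concentration series versus DMSO.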

Assay [9] concerns the target human Protein Phosphatase, Mg2+/Mn2+ Dependent 1A (PPM1A), PPM1A (gene 5494) (UniProt P35813). Nature of the assay: NVS_ENZ_hPPM1A: NovaScreen (NVS) Enzymatic Assay for human Protein Phosphatase, Mg2+/Mn2+ Dependent 1A (PPM1A) (AID 2283198). An outline of the steps:
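Cell-free recombinant PPM1A phosphatase assay with fluorescent substrate, read 1 h after dosing by electrophoretic mobility shift. Chemicals screened in duplicate at 25 uM, then in concentration-response up to 50 uM; loss of activity versus DMSO.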

The target of assay [10] is Serine/threonine-protein phosphatase PP1-alpha catalytic subunit (Homo sapiens) (UniProt P62136). Nature of the assay: NVS_ENZ_hPPP1CA: NovaScreen (NVS) Enzymatic Assay for human Protein Phosphatase 1 Aatalytic subunit Alpha (PPP1CA) (AID 2283200). The protocol:
NVS_ENZ_hPPP1CA is a biochemical, single-readout assay that uses extracted gene-proteins in a cell-free assay. Measurements were taken 1.33 hours after chemical dosing in a 384-well plate.NVS_ENZ_hPPP1CA is one of one assay component(s) measured or calculated from the NVS_ENZ_hPPP1CA assay. It is designed to make measurements of enzyme activity, a form of enzyme reporter, as detected with fluorescence intensity signals by Fluorescence and electrophoretic mobility shift technology.Data from the assay component NVS_ENZ_hPPP1CA was analyzed into 1 assay endpoint. This assay endpoint, NVS_ENZ_hPPP1CA, was analyzed in the positive analysis fitting direction relative to DMSO as the negative control and baseline of activity. Using a type of enzyme reporter, loss-of-signal activity can be used to understand changes in the enzymatic activity as they relate to the gene PPP1CA. Furthermore, this assay endpoint can be referred to as a primary readout, because this assay has produced multiple assay endpoints where this one serves a enzymatic activity function. To generalize the intended target to other relatable targets, this assay endpoint is annotated to the phosphatase intended target family, where the subfamily is serine/threonine phosphatase.
Binding assays used specific radioligands (tritiated, iodinated) with non-radioactive competitive displacement ligands in agonist or antagonist protocols (as indicated) and various reference compounds and inhibitors to titrate specific binding to receptors and transporters. Most enzyme assays (CYPs, kinases, phosphatases, proteases, HDACs) used recombinant protein and specific substrates (fluorescence mostly, some colorimetric and radioactive) and inhibitors, followed by a biochemical separation of substrate and product. All assays for the biochemical HTS were initially run in duplicate at a single concentration (10 uM for CYP450 assays and 25 uM for all others). […]

In general, AC50 refers to the midpoint of the concentration-response curve, whichever way the signal moves.

Inconclusive results are not listed. The source made the active and inactive calls. How the source made its calls: active means hit-call score of the fitted dose curve at least 0.9, where 1 is the maximum; inconclusive means response in the unintended direction; inactive means score below 0.9.

Sequence of Serine/threonine-protein phosphatase PP1-alpha catalytic subunit (Homo sapiens) (P62136 whole entry, looked up): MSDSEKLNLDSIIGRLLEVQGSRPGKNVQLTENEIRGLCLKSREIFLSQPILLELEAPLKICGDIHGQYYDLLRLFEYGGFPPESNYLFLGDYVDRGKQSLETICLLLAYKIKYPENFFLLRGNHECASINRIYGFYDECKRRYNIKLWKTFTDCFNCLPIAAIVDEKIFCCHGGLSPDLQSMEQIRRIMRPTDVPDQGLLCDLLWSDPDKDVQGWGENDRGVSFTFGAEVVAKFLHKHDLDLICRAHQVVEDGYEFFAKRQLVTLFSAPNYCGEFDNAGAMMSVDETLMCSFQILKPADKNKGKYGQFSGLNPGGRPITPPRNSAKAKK
Sequence of PPP2CA (gene 5515) (P67775 whole entry, looked up): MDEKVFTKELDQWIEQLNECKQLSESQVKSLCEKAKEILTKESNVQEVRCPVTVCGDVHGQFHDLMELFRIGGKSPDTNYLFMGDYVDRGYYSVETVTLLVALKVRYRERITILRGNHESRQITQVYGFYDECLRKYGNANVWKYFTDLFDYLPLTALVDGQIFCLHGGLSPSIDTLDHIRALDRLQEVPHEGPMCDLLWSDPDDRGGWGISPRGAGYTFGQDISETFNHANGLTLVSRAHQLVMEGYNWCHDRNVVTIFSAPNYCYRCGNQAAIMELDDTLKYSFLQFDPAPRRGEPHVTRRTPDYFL
Sequence of human Protein Phosphatase, Mg2+/Mn2+ Dependent 1A (PPM1A), PPM1A (gene 5494) (P35813 whole entry, looked up): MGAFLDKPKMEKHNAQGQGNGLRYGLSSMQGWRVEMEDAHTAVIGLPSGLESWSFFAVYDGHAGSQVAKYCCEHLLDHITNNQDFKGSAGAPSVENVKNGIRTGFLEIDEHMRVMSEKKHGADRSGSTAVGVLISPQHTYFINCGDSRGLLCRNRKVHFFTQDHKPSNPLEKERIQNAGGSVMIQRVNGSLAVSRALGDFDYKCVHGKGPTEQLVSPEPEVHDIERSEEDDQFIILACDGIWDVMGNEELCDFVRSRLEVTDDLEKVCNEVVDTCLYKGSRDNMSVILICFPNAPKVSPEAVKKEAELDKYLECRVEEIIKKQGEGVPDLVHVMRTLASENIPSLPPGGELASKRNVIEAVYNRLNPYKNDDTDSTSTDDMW
Sequence of human Phosphatase and Tensin Homolog (PTEN), PTEN (gene 5728) (P60484 whole entry, looked up): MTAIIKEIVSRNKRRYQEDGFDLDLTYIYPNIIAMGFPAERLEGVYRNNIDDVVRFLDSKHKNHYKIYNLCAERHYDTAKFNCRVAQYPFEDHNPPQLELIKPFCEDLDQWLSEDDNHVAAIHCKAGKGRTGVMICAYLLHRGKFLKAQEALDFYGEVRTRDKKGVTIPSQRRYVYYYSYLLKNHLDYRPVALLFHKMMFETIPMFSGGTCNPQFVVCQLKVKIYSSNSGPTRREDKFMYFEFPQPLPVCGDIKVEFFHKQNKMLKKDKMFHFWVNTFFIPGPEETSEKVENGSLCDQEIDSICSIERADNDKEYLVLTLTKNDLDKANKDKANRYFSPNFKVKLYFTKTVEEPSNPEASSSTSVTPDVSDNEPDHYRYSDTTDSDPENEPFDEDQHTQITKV
Sequence of human Protein Tyrosine Phosphatase Non-receptor Type 1 (PTPN1), PTPN1 (gene 5770) (P18031 whole entry, looked up): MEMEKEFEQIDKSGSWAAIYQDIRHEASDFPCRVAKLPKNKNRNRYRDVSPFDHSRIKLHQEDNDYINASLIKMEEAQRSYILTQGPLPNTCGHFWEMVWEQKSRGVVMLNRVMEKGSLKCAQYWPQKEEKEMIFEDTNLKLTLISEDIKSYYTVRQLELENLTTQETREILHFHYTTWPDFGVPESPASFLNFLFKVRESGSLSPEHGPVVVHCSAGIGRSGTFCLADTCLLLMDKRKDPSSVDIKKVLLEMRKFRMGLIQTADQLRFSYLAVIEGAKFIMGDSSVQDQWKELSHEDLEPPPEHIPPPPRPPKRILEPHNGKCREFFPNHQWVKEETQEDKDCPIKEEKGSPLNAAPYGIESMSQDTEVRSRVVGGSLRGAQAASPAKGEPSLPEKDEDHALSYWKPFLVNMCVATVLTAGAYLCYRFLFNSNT
Sequence of Tyrosine-protein phosphatase non-receptor type 11 (Homo sapiens) (Q06124 whole entry, looked up): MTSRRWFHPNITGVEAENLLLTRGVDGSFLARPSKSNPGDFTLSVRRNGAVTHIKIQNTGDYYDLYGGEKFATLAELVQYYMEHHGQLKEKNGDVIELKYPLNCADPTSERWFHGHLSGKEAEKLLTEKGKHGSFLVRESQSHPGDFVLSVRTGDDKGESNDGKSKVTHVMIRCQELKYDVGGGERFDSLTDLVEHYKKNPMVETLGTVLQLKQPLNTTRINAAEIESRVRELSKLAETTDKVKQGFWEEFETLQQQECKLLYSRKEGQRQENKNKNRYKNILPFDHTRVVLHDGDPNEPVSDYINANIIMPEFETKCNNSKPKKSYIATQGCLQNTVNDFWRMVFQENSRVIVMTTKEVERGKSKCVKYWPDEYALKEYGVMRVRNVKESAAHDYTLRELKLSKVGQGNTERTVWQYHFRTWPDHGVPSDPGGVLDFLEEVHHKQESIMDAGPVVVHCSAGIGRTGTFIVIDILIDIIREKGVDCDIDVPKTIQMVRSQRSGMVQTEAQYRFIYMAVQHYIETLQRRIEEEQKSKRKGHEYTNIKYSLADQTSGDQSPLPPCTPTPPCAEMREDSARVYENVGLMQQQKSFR
Sequence of human Phosphodiesterase 10 (PDE10), PDE10A (gene 10846) (Q9Y233 whole entry, looked up): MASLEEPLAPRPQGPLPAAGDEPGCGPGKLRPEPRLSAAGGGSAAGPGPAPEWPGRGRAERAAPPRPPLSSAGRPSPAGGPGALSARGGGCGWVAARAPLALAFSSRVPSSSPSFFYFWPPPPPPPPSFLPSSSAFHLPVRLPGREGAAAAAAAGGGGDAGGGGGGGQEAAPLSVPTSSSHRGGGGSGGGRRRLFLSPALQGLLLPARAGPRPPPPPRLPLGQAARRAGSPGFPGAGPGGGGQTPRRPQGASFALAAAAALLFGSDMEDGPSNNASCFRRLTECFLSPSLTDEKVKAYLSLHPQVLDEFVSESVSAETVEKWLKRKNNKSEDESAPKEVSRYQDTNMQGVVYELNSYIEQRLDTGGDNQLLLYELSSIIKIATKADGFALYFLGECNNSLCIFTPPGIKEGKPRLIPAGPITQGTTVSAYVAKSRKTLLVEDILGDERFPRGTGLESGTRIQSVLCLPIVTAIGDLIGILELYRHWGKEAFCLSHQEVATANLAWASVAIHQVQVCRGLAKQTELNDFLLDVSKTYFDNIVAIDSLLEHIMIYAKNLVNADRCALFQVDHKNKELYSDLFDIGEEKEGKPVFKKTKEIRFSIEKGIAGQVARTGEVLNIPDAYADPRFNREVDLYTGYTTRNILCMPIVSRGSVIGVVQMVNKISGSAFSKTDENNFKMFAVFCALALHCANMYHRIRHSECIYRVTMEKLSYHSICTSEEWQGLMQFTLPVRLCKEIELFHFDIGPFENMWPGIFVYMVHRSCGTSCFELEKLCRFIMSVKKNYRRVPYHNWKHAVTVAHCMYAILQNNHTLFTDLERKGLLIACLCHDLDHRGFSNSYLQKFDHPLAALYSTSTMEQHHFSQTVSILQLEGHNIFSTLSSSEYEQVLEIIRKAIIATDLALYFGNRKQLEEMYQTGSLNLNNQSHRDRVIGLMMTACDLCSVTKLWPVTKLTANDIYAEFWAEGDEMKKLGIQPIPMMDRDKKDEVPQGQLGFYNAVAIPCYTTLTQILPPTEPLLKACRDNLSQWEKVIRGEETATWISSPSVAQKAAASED
Sequence of human Phosphoinositide 3-kinase alpha (PI3Ka), PIK3CA (gene 5290) (P42336 whole entry, looked up): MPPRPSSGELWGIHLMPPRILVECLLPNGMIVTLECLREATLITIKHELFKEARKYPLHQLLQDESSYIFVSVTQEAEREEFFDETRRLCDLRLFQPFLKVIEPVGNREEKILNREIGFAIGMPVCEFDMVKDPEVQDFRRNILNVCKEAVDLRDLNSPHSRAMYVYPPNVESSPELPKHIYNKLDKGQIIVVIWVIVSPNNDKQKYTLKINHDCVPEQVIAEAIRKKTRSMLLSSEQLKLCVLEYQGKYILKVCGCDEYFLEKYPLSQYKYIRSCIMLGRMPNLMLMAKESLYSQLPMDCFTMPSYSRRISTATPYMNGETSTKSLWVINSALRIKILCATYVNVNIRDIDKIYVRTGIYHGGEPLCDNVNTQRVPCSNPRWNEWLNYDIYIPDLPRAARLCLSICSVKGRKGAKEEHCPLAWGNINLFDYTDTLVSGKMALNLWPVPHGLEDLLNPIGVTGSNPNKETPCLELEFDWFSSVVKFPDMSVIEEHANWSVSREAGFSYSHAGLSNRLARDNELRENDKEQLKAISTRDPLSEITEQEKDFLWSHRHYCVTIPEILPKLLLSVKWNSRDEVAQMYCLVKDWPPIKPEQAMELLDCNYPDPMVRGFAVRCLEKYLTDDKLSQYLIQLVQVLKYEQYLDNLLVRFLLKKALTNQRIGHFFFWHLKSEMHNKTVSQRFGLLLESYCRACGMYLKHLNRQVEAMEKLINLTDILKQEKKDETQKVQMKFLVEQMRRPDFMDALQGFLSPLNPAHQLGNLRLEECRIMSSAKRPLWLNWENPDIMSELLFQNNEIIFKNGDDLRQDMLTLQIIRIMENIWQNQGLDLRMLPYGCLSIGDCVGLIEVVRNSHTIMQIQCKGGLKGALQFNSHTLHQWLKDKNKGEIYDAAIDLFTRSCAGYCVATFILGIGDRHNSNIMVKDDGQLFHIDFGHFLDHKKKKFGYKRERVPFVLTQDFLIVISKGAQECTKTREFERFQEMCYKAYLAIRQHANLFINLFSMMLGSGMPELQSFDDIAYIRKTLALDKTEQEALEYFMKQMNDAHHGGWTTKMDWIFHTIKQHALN

For `CCN(CC)N=O`, the compound was called inactive in assay [1], in [2], in assay [3], in assay [4] and in assay [5].

For the compound `CCCCC(CC)COC(=O)c1ccc(C(=O)OCC(CC)CCCC)c(C(=O)OCC(CC)CCCC)c1` (centres undefined), in assay [2], the call was inactive.

Turning to `O=C(Oc1ccc(Br)cc1)N1CCN2CCC1CC2`, the result in assay [6] was inactive.

Regarding `Oc1ccc2ccc3cccc4ccc1c2c34`, the AC50 in assay [1] was 6.65 µM (active).

`CCNS(=O)(=O)C(F)(F)C(F)(F)C(F)(F)C(F)(F)C(F)(F)C(F)(F)C(F)(F)C(F)(F)F`: the result in assay [1], in assay [2], in [6], in [7], in assay [3] and in [4] was inactive. Further, the compound was classed as inactive in [5] and in [8].

As to `Cc1ccc(N=C=O)cc1N=C=O`, the compound was called inactive in assay [9] and in assay [10].

Regarding `Cn1cc(-c2ccccc2)c(=O)c(-c2cccc(C(F)(F)F)c2)c1`, the outcome in [8] was inactive.

Turning to `N#CC(Br)(Br)C(N)=O`, in assay [10], the outcome was inactive.

`CCOc1cccc(C2(N3CCN(c4ccccc4)CC3)CCC(C)CC2)c1` (centres undefined): the outcome in assay [1] and in assay [9] was inactive.

As for `c1ccc(C2CO2)cc1` (centres undefined), the compound was called inactive in [2].

With `CC(C)(OOC(C)(C)c1ccccc1)c1ccccc1`, the result in [3] was inactive.

Regarding `C[C@]12C=CC3=C4CCC(=O)C=C4CC[C@H]3[C@@H]1CC[C@@H]2O`, the AC50 in assay [2] was 25 µM (active).

Take `CCCCOC(=O)c1ccccc1C(=O)OCc1ccccc1`: in [9], the result was inactive.

Take `Nc1ccc([N+](=O)[O-])cc1`: the compound was called inactive in assay [3] and in assay [10].

Consider `CCCSC(=O)N(CCC)CCC`, for which the outcome in assay [2] was inactive.

In the case of `CCC12COCN1COC2`, the call in assay [9] and in assay [3] was inactive.

Take `Nc1ccc(Cl)cc1N`: in assay [2], the AC50 is 12.6 µM (active).

For `Clc1ccc(Cl)c(Cl)c1`, the result in assay [3] was inactive.

In the case of `CN(C)c1ccc(C(=O)c2ccc(N(C)C)cc2)cc1`, in assay [2], the concentration at half-maximal activity (AC50) is 29.1 µM (active).

For the origin of these results see PubChem BioAssay (EPA / NIEHS).
